The values that follow come from PubChem BioAssay (EPA / NIEHS).

A short description of assay [1]: ATG_TCF_b_cat_CIS: Attagene CIS-FACTORIAL HepG2 Assay for human T-Cell-Factor with beta-catenin (TCF/b-cat) (AID 2282965). The following applies: HepG2 TCF/beta-catenin cis-reporter transcription, actives raise or lower the signal. An outline of the steps:
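Endogenous transcription factor activity is captured through cis-promoter reporter constructs transiently introduced into human HepG2 liver cells. Induced reporter mRNA is measured after 24 h and fitted bidirectionally relative to DMSO.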

Assay [2] can be described thus: ATG_TAL_CIS: Attagene CIS-FACTORIAL HepG2 Assay for human TAL Basal Promoter (AID 2282966).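 Further: background control endpoint measuring basal TAL promoter reporter mRNA not a specific factor.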 The following applies: HepG2 Attagene cis-factorial TAL promoter reporter; actives raise or lower the signal. An outline of the steps: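 Readout: reporter mRNA, fluorescence by CE. System: HepG2, transient multi-reporter transfection, endogenous TF activity. Exposure: 24 h. Analysis: bidirectional, DMSO-normalized; background control.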

The nature of assay [3]: ATG_TGFb_CIS: Attagene CIS-FACTORIAL HepG2 Assay for human Transforming Growth Factor (TGF) (AID 2282967). The following applies: HepG2 Attagene CIS TGFb reporter, mRNA transcription; actives raise or lower the signal. The method in brief:
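HepG2 cells transiently transfected with cis-promoter-driven multiple reporter units measure endogenous TF activity; reporter mRNA quantified at 24 h by RT-PCR, FAM labeling, HpaI digestion and capillary electrophoresis. Bidirectional fit vs DMSO.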

The nature of assay [4]: ATG_VDRE_CIS: Attagene CIS-FACTORIAL HepG2 Assay for human Vitamin D Receptor Element (VDRE) (AID 2282968). The following applies: HepG2 VDRE cis-reporter transcription, actives raise or lower the signal. The method in brief: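 Reporter mRNA induction, quantified by capillary electrophoresis of fluorescently labelled RT-PCR products, was read 24 h after dosing HepG2 cells carrying transiently transfected cis-regulated reporter units; gain or loss relative to DMSO.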

Assay [5] has as its target Estrogen receptor (Homo sapiens) (UniProt P03372). The assay is described as follows: ATG_ERa_TRANS: Attagene TRANS-FACTORIAL HepG2 Assay for human Estrogen Receptor alpha (ERa) (AID 2282970; active means hit-call score of the fitted dose curve at least 0.9, where 1 is the maximum). The following applies: HepG2 Attagene TRANS ERa GAL4 reporter, mRNA. The method in brief:
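Transactivation via ERa-Gal4 chimera in HepG2; 24 hour incubation; reporter mRNA detected by fluorescence RT-PCR and capillary electrophoresis.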

In assay [6] the target is X-box-binding protein 1 (Homo sapiens) (UniProt P17861). Nature of the assay: ATG_Xbp1_CIS: Attagene CIS-FACTORIAL HepG2 Assay for human X-box Binding Protein 1 (XBP1) (AID 2282972). The following applies: HepG2 XBP1 cis-element reporter, Attagene multiplex; actives raise or lower the signal. The method in brief: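 HepG2 cells transiently transfected with cis-regulated multiple reporter transcription units; endogenous transcription factor activity measured 24 hours after chemical dosing. Reporter mRNA quantified by RT-PCR, 6-FAM primer extension, HpaI digestion and capillary electrophoresis; bidirectional fitting versus DMSO.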
X-box-binding protein 1 (Homo sapiens), sequence (P17861 whole entry, looked up): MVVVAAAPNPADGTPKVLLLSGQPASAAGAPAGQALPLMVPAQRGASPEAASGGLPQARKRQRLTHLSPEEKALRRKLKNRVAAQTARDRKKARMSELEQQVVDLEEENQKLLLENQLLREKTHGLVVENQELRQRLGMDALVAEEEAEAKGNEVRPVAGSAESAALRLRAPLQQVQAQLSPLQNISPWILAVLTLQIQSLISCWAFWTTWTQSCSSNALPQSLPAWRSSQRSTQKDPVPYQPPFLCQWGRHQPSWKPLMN

Assay [7] in a line: ATG_M_19_TRANS: Attagene TRANS-FACTORIAL HepG2 Assay for M19 Transcription Factor (Internal Marker) (AID 2282974; active means hit-call score of the fitted dose curve at least 0.9, where 1 is the maximum). The following applies: HepG2 Attagene TRANS-FACTORIAL M19 internal marker reporter. The method in brief:
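24 h chemical exposure of transiently transfected HepG2 (MRTU library). RNA → oligo(dT) RT → PCR → 6-FAM labelling → HpaI cut → CE fluorescence. Positive-direction fit vs DMSO baseline; background internal-marker readout.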

A short description of assay [8]: ATG_GAL4_TRANS: Attagene TRANS-FACTORIAL HepG2 Assay for GAL4 (Internal Marker) (AID 2282976; active means hit-call score of the fitted dose curve at least 0.9, where 1 is the maximum). The following applies: HepG2 Attagene TRANS GAL4 internal marker reporter. The method in brief: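 Fluorescence from capillary electrophoresis of labelled RT-PCR products quantifies reporter mRNA induction after 24 h dosing of HepG2 cells carrying transfected GAL4-UAS reporter transcription units. Vehicle DMSO serves as baseline.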

In assay [9] the target is Steroid hormone receptor ERR1 (Homo sapiens) (UniProt P11474). Nature of the assay: ATG_ERRa_TRANS: Attagene TRANS-FACTORIAL HepG2 Assay for human Estrogen-Related Receptor alpha (ERRa) (AID 2282971; active means hit-call score of the fitted dose curve at least 0.9, where 1 is the maximum). The following applies: HepG2 Attagene TRANS reporter, ERRa transactivation. An outline of the steps: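 HepG2 cells were transiently transfected with multiple GAL4-UAS reporter units, then dosed with compound for 24 h. Total RNA was reverse-transcribed, reporter cDNA PCR-amplified and fluorescently labelled, and fragments resolved by capillary electrophoresis; induction was compared with DMSO.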
Steroid hormone receptor ERR1 (Homo sapiens), sequence (P11474 whole entry, looked up, the tested form may be a part): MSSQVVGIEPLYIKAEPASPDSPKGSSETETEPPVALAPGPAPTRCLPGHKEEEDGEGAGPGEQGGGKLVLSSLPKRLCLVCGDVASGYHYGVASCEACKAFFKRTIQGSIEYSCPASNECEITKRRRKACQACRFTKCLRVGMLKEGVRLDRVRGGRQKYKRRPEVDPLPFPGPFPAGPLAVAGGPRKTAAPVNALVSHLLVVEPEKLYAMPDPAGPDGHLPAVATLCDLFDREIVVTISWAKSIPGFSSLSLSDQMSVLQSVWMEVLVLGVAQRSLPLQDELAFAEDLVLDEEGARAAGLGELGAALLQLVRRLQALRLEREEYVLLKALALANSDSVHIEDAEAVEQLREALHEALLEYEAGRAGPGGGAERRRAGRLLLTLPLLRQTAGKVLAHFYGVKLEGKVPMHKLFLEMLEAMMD

SMILES strings stand for the structures. Inconclusive results are not listed. Calls of active or inactive are those of the source. How the source made its calls, unless noted: active means hit-call score of the fitted dose curve at least 0.9, where 1 is the maximum; inactive means score below 0.9.

Estrogen receptor (Homo sapiens), sequence (P03372 whole entry, looked up, the tested form may be a part): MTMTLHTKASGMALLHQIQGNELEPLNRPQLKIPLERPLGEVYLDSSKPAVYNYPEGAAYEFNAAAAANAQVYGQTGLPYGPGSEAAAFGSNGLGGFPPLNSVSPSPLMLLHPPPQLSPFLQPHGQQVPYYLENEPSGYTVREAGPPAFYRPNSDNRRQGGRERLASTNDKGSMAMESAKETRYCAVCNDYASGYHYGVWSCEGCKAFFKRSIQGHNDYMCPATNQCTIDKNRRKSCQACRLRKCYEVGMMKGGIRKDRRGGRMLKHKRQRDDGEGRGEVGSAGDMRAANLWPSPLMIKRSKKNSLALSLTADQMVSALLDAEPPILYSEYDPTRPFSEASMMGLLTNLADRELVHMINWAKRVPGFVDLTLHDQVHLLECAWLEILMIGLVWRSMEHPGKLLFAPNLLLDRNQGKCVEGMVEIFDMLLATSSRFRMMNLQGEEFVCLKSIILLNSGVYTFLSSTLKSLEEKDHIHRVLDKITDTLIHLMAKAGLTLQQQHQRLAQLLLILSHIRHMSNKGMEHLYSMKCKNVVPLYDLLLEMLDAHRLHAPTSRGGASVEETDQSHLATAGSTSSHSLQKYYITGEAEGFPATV

In the case of `CSc1ccc(Cl)cc1`, the compound was called inactive in assay [1], in [2], in [3], in [4], in assay [5] and in assay [6]. Further, the outcome in [7] was inactive.
On to `OCCC(O)CO` (centres undefined), for which the result in [1], in assay [2], in assay [3], in [4], in assay [5] and in [6] was inactive. The call in assay [7] and in [8] was inactive.
Take `O=C(O)C(F)(F)C(F)(F)C(F)(F)C(=O)O`: the compound was classed as inactive in assay [1], in [2], in [3], in [4], in assay [5] and in [6]. Further, the compound was classed as inactive in assay [7].
On to `O=C(O)CCC(F)(F)C(F)(F)C(F)(F)C(F)(F)C(F)(F)C(F)(F)C(F)(F)F`, for which the concentration at half-maximal activity (AC50) in assay [1] is 150 µM (active). Further, the call in [2], in [3], in [4], in assay [5], in [6] and in assay [7] was inactive.
Consider `O=C(O)C(F)(F)C(F)(F)C(F)(F)OC(F)(C(F)(F)F)C(F)(F)F`, for which the AC50 in assay [1] is 285 µM (active). The call in assay [2], in assay [3], in [4], in [5], in assay [6] and in [7] was inactive. Further, the compound was classed as inactive in assay [8].
On to `CN(C)C(C)(C)CO`, for which the compound was classed as inactive in assay [1], in assay [2], in [3], in assay [4], in assay [5] and in assay [6]. The result in [7] and in [8] was inactive.
On to `OCCCCC(F)(F)C(F)(F)C(F)(F)C(F)(F)F`, for which the outcome in assay [1], in [2], in [3], in assay [4], in assay [5] and in assay [6] was inactive.
Turning to `CCCCOC(=O)[C@H](C)O`, the compound was called inactive in [1], in [2], in assay [3], in [4], in assay [5] and in assay [6]. The call in assay [7] and in assay [8] was inactive.
On to `CCc1cccc(C)c1N(C(=O)C(=O)O)C(C)COC` (centres undefined), for which the result in [1], in [2], in assay [3], in assay [4], in assay [5] and in [6] was inactive. Moreover, the outcome in assay [7] and in assay [8] was inactive.
On to `COc1ccccc1C=O`, for which the compound was called inactive in [1], in assay [2], in assay [3], in assay [4], in [5] and in assay [6]. Besides, the result in [7] and in assay [8] was inactive.
Turning to `CCCCCC/C=C/CCCCCCCC(=O)O`, the call in assay [1], in [2], in assay [3], in assay [4], in assay [5] and in assay [6] was inactive. For the same compound, the result in assay [7] was inactive.
`CCC(Cc1c(I)cc(I)c(N)c1I)C(=O)O` (centres undefined): the concentration at half-maximal activity (AC50) was 55.5 µM (active) in assay [1] and 4.99 µM (active) in assay [5]. In addition, the call in [2], in assay [3], in assay [4] and in [6] was inactive.
Turning to `CCCCCCCCCCCC(=O)Cl`, in [1], the AC50 was 161 µM (active). For the same compound, the outcome in [2], in assay [3], in assay [4], in assay [5] and in assay [6] was inactive.
`CCOCOCC`: the result in assay [1], in [2], in [3], in assay [4], in [5] and in assay [6] was inactive. For the same compound, in assay [7], the compound was called inactive.
Take `OCC(F)(F)C(F)(F)C(F)(F)C(F)(F)C(F)(F)C(F)(F)CO`: the result in assay [1], in assay [2], in assay [3], in [4], in [6] and in assay [7] was inactive. In assay [5], the AC50 was 0.0538 µM (active).
For the compound `CCOC(=O)CCC(C)=O`, the call in assay [1], in assay [2], in assay [3], in [4], in assay [5] and in [6] was inactive. Besides, the compound was classed as inactive in [7] and in assay [8].
For the compound `CCCCCCCCCCCCCC[P+](CCCC)(CCCC)CCCC`, the compound was classed as inactive in assay [1], in [2], in assay [3], in assay [5], in assay [7] and in assay [8]. For the same compound, the AC50 in assay [4] was 0.897 µM (active); in assay [6], 0.834 µM (active).
Consider `COCCC(=O)OC`, for which the compound was called inactive in assay [1], in assay [2], in [3], in assay [4], in assay [5] and in assay [6]. The outcome in [7] and in assay [8] was inactive.
Take `Nc1cc([N+](=O)[O-])cc(Cl)c1O`: the result in assay [1], in assay [2], in assay [3], in assay [4], in assay [5] and in [6] was inactive. Also, the compound was classed as inactive in assay [7] and in [8].
Regarding `CC(C)(C)c1cc(Cc2cc(C(C)(C)C)c(O)c(C(C)(C)C)c2)cc(C(C)(C)C)c1O`, the compound was classed as inactive in assay [1], in [2], in [3], in assay [5], in assay [6] and in assay [7]. The AC50 in assay [4] was 2.31 µM (active).
Consider `CC(C)CCCC(C)CCO` (centres undefined), for which the call in [1], in assay [2], in assay [3], in assay [4], in [5] and in assay [6] was inactive. For the same compound, the compound was classed as inactive in assay [7] and in [8].
With `CO[Si](C)(CCC(F)(F)C(F)(F)C(F)(F)C(F)(F)C(F)(F)C(F)(F)F)OC`, the result in assay [1], in assay [2], in [3], in [4], in assay [5] and in assay [6] was inactive. In [7], the outcome was inactive.
For the compound `CCCCCCCC/C=C\CCCCCCCC(=O)N(C)CC(=O)O`, the compound was classed as inactive in assay [1], in assay [2], in assay [3], in [4], in assay [5] and in assay [6]. In assay [7], the compound was called inactive.
`O=C1OC(=O)c2ccc3c4c(ccc1c24)C(=O)OC3=O`: the compound was called inactive in assay [1], in assay [2], in assay [3], in assay [4], in assay [5] and in assay [6]. Moreover, the compound was classed as inactive in assay [8].
Take `CCCCCCCCCc1ccc(OCCO)cc1`: in assay [1], the AC50 was 21.5 µM (active). Moreover, the compound was classed as inactive in [2], in assay [3], in assay [4], in assay [5], in assay [6] and in assay [7].
For `O=C(O)C(F)(F)OC(F)(F)C(F)(F)OC(F)(F)C(F)(F)OC(F)(F)F`, the call in assay [1], in [2], in [3], in assay [4], in assay [5] and in [6] was inactive.
With `Brc1nc2ccccc2s1`, the call in [1], in assay [2], in [3], in assay [4], in [5] and in [6] was inactive. Also, the compound was classed as inactive in assay [7] and in assay [8].
Take `OCCCc1cccnc1`: the compound was classed as inactive in [1], in assay [2], in [3], in assay [4], in [5] and in assay [6]. Further, in [8], the compound was classed as inactive.
`C#CC(O)CCC` (centres undefined): the result in assay [1], in [2], in [3], in [4], in [9] and in assay [6] was inactive. Moreover, the outcome in [7] and in assay [8] was inactive.
For `Oc1ccc(C2(c3ccc(O)c(C4CCCCC4)c3)CCCCC2)cc1C1CCCCC1`, the AC50 in [1] was 33.4 µM (active); in assay [2] it was 17.9 µM (active); in [4], 0.619 µM (active); in [6] it was 6.08 µM (active). The result in assay [3], in assay [5] and in assay [8] was inactive.
